# Screening results as filed in PubChem.
# IL1B secr inh – inflammasome signaling inhibition, IL-1 beta readout | THP-1 LPS/ATP IL-1B secretion, AlphaLISA, 16 h; hits give low values | activity change, % at 57.5 µM | hit rate 4.7% among 360,000 | AID 743279; in the data active = activity change below about -50%; inconclusive = mostly about -30% to -49%; also: % is scaled to controls: 0 for no effect and ±100 for the full control effect
#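 THP-1 cells pretreated 1 hr with compounds (up to 57.5 uM final), then stimulated with LPS (250 ng/mL final) plus ATP (1.25 mM final); secreted IL-1B measured by AlphaLISA after 16 hr, decreased signal indicating inhibition.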
# DT40 TDP1 CPT – growth inhibition of DT40 Tdp1-/-;hTDP1 cells with camptothecin (screen for TDP1 inhibitors). chicken DT40 Tdp1-/-;hTDP1 cells + 20 nM CPT, ATP luminescence, 48 h. Potency, µM (series often up to 46.2 µM), without a hit: at the top dose activity change, negative = growth inhibition, most hits filed as inhibitors. hit rate 12% among 420,000; also: potency is read from the fitted curve at half-maximal effect; % is scaled to controls: 0 for no effect and ±100 for the full control effect; nearly all actives have a fitted effect of over 55% in size
#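 Chicken DT40 Tdp1-/- cells stably complemented with human TDP1 were seeded at 400 cells/well in medium containing 20 nM camptothecin, exposed to pin-transferred compounds, and grown at 37 °C for at least 48 hr. Viability was read as ATP luminescence.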
# TDP1 cell noCPT – qHTS for Inhibitors of human tyrosyl-DNA phosphodiesterase 1 (TDP1): qHTS in cells in absence of CPT; Potency, µM (series often up to 46.2 µM), for inactives: at the top dose activity change, negative = growth inhibition, hits mostly inhibitors; hit rate 15% among 420,000; AID 686978, 2013; DT40 Tdp1-/- hTDP1 cells, no CPT, ATP luminescence, 48 h; also: potency is read from the fitted curve at half-maximal effect; % is scaled to controls: 0 for no effect and ±100 for the full control effect; nearly all actives have a fitted effect of over 55% in size
#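 Readout: luminescence from CellTiter-Glo after 30 min in the dark at RT. Cells: DT40 Tdp1-/- with stable hTDP1, 400/well. Exposure: compounds alone, ≥48 hr, 37 °C.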
# HepG2 tox – counter-screen for TGF-b inhibitors: cytotoxicity in HepG2 cells; hit rate 0.76% among 410,000; Potency, µM (doses to about 46.1 µM), for inactives: top-dose activity change, negative = cytotoxicity, actives largely listed as cytotoxic; HepG2 CAGA-GFP viability, ATP luminescence, 18 h; AID 588856; also: potency is read from the fitted curve at half-maximal effect
#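 HepG2 CAGA-GFP cells (1000/well, DMEM with 1% FBS) received compound, then TGF-beta at 500 pg/mL final, and were incubated 18 hours at 37 degrees C. Viability was read by CellTiter-Glo luminescence. Media-only wells were set as complete cell-killing and DMSO as no toxicity.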
# TGFb SMAD3 inh – TGF-b pathway inhibition. HepG2 CAGA-GFP TGF-b/SMAD3 reporter, GFP fluorescence, 18 h; TGF-beta stimulated, 500 pg/mL final. Potency, µM (series often up to 46.1 µM), inactives show top-dose activity, negative = inhibition, hits mostly inhibitors. hit rate 1.2% among 410,000; also: potency is read from the fitted curve at half-maximal effect; % is scaled to controls: 0 for no effect and ±100 for the full control effect; nearly all actives have a fitted effect of over 65% in size
#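 Per well, imaged GFP fluorescence of HEPG2 CAGA-GFP cells gives the signal; cells get compound, then TGF-beta (500 pg/mL final), 18 h at 37 degrees C; %Activity versus -TGF-beta and +DMSO controls.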
# ASM inhibitor – inhibitors of human secretory acid sphingomyelinase; placental ASM, HMU-PC fluorogenic substrate, 60 min; Potency, µM (highest dose often 57.5 µM), inactives show top-dose activity change, negative = inhibition, most hits filed as inhibitors; hit rate 0.006% among 340,000; also: potency is read from the fitted curve at half-maximal effect
# Target sequence (P17405 47-631 limits assumed): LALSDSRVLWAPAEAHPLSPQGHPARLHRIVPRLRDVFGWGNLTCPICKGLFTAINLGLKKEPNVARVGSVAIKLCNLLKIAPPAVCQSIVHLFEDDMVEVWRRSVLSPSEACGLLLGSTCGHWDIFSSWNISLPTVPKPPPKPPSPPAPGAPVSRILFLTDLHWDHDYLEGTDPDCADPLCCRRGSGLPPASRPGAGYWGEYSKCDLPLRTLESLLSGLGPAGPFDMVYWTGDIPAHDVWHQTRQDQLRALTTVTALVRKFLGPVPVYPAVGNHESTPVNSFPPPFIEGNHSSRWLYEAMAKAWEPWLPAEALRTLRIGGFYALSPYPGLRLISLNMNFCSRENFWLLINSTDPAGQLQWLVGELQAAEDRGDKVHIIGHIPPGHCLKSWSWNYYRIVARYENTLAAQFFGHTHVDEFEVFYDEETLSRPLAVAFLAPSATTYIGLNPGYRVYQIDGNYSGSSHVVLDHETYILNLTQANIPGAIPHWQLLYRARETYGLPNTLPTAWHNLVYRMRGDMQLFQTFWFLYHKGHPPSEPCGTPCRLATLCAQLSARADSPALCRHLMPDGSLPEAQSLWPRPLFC
#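 Steps: dispense placental human ASM, pin compound, wait 10 min at room temperature, add HMU-PC0 substrate at 9 uM final, incubate 60 min at 37 °C, add stop solution raising pH to 10, read fluorescence.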
# * = called active by the depositor; i = inactive; ? = inconclusive; . = no result shown. Most compounds without a hit are left out; they make up all but 19% or so of the library. Unless noted, calls follow the shape of the dose curve; as a rule, active = well fitted curve in the direction sought with a large enough effect; inconclusive = small, poorly fitted or top-dose-only effect, or another doubt; inactive = no such curve, though single readings can be large; an effect the other way counts as inactive or inconclusive.
SMILES,IL1B secr inh,DT40 TDP1 CPT,TDP1 cell noCPT,HepG2 tox,TGFb SMAD3 inh,ASM inhibitor
Cc1cc(NS(=O)(=O)c2ccc3c(c2)OCCO3)no1,9.0,-2.9%,-4.3%,8.8%,-12.5%,3.0%
Cc1cc(C)cc(N(CCC#N)C(=O)CSC2=Nc3ccccc3C3CC=NN23)c1 (stereo not given),-90.6*,20.6µM*,?,-4.8%,?,-13.3%
NC(=O)CSc1nnc(-c2cccc(S(=O)(=O)N3CCCCC3)c2)o1,-9.3,1.9%,?,-3.7%,-20.6%,-1.3%
CC(CCc1ccc(O)cc1)NC(c1ccccc1)c1ccc(Cl)cc1 (stereo not given),-100.3*,?,?,11.2µM*,?,-0.4%
COc1cc(-c2nc3ccc(N4CCN(C)CC4)cc3[nH]2)cc(OC)c1OC,-51.8*,?,?,-4.3%,-14.7%,i
CS(=O)(=O)c1ccc(C(=O)Nc2ccc(-c3nc4ccccc4[nH]3)cc2)cc1,6.4,?,?,-3.1%,-7.8%,44.3%
CN1CCN(c2ccnc(N(C)CCCCCCN)n2)CC1,.,12.6µM*,?,-33.4%,0.7%,.
CCNC(=O)NCc1cccc(Cl)c1,.,-3.6%,0.0%,.,.,.
O=C(O)/C(=C\c1cccs1)c1ccc(F)cc1,0.0,-1.3%,15.0%,16.9%,-4.0%,-0.8%
